The whole screen tested about 69,000 compounds, of which about 8,600 (12%) showed an effect of 50% or more. This is one part of a sample in which strong results are shown more often than they occur.
system: Plasmodium berghei; test: Screen against P. berghei liver stage (PbLuc), transformed with Luciferase, at 10uM; assay type: functional, HepG2; conditions: tested at 10 uM

| Structure (SMILES) | INHIBITION |
| --- | --- |
| Cc1ccc(Cl)cc1-n1nnnc1C1(N2CCCC2)CCCCC1 | 63.9% |
| CCOc1nnc(CN(CC)CC(=O)NC(C)(C)C)s1 | 24.7% |
| Cc1cccc(C(=O)N2C[C@@H]3CCN(c4cccnc4)C[C@@H]3C2)c1 | 23.3% |
| Cc1nc(-c2cn(CCN)nn2)n(-c2ccc3c(c2)CCC3)n1 | 56.5% |
| COCCN(Cc1ccoc1)C(=O)c1ccccc1Cl | -33.2% |
| O=C(CCCNc1ncccn1)Nc1cc(C(F)(F)F)c[nH]c1=O | 29.15% |
| O=C(NCc1ccccn1)[C@]12COC[C@H]1CN(Cc1ccccc1F)C2 | -13.2% |
| CC(C)N(C)C(=O)c1ccc(Cl)c(NC(=O)CCN2C(=O)CCC2=O)c1 | 35.2% |
| O=C(NCC1(O)CCOCC1)c1ccn(-c2ccccc2F)n1 | -14.9% |
| CCOCC1CN(c2ccc(C)nn2)Cc2cnn(CC)c21 (centres undefined) | 48.4% |
| Cc1nnn2c1COCC(CNCc1nccs1)C2 (centres undefined) | -27.6% |
| CSc1ncccc1C(=O)N1C[C@@H]2CC[C@H]1CN(c1cnccn1)C2 | 0.139% |
| Cc1ccccc1C1(CNC(=O)CCN2C(=O)CCC2=O)CC1 | 50.3% |
| Cn1cc(C(=O)N2CCCC(Cc3cccc4ncccc34)C2)cn1 (centres undefined) | 85.7% |
| Cc1cccc(N2CC[C@H]3[C@H](CO[C@@H]3CN(C)Cc3ccco3)C2)n1 | 65.3% |
| CC(=O)Nc1cccc(CN2CCCC2C(=O)Nc2nccs2)c1 (centres undefined) | 34.6% |
| Cc1nn(C)c2nc(N(C)CCN(C)C)sc12 | 39.1% |
| CCCNC(=O)CN1CCCC1c1nc(Cc2ccc(F)cc2)no1 (centres undefined) | 47.4% |
| COCCC(=O)N1C[C@@H]2CC[C@H]1CN(C1Cc3ccccc3C1)C2 | -20.6% |
| O=C1COC2(CCN(Cc3ccco3)CC2)CN1CCn1cccn1 | 4.02% |

| Structure (SMILES) | INHIBITION |
| --- | --- |
| Cc1cccc(NC(=O)Nc2c[nH]c(=O)[nH]c2=O)c1C | -13.6% |
| Cc1cc(N2CCc3c(ncn3C)C2)nc(N)n1 | -14.9% |
| Cc1cc(N2CCC(NC(=O)C3CC3)CC2)nc(-c2ccncc2)n1 | 23.4% |
| Cc1cnn(CCC(=O)N2CCCC(c3cc(C)[nH]n3)C2)c1 (centres undefined) | 45.7% |
| Cc1cs/c(=N\C(=O)Cn2nc(N3CCC(C)CC3)ccc2=O)[nH]1 | -6.73% |
| O=C(CCN1CCCCO1)N1CCC(CO)(Cc2ccccc2)CC1 | -9.44% |
| CCOC1CCN(C(=O)NCc2ccc(CN3CCOCC3)cc2)CC1 | 61.8% |
| COc1ccc(C(C(=O)O)N(C)CCN2CCOCC2)c(C)c1 (centres undefined) | 22.5% |
| CCCc1nc(CN2CCN(Cc3noc(CCC)n3)CC2)no1 | 17.7% |
| COCc1nc(-c2ccc(S(=O)(=O)N3CCCC3)cc2)cs1 | 61% |
| Cn1cc(C2CC(=O)NC23CCN(CC2CC2)CC3)cn1 (centres undefined) | 48.7% |
| CN(Cc1ccccc1)CC(C)(C)NC(=O)c1cnns1 | 25.3% |
| Cc1cc(C)c(CNC(=O)Cc2ccc3c(c2)CCCC3)c(=O)[nH]1 | 40% |
| COCCN1C[C@@H]2CN(c3ncccn3)C[C@@H]2C1=O | -14.6% |
| Cc1ccccc1-c1noc(CN2CC(n3cccn3)C2)n1 | -33.7% |
| Cn1c(N2CCOCC2)nc2cc(C(=O)NCC(F)(F)F)ccc21 | 20.9% |
| Cc1cc(NC(=O)CN(c2ccccc2)C(C)C)on1 | 13% |
| CC(C)NC(=O)[C@H]1C[C@H]2OCC[C@H]2N(Cc2ccc3ccccc3n2)C1 | 61.4% |
| CNc1nc2cn(C3CCCC3)c(=O)c-2c[nH]1 | -24.5% |

Source: ChEMBL document CHEMBL4513216, “Probing the Open Global Health Chemical Diversity Library for Multistage-Active Starting Points for Next-Generation Antimalarials” (ACS Infect Dis, 2020)
